This passage reports PBM binding z-score results from the supplement of paper PMC6555819.

Assay in all cases: PBM binding z-score (relative to random genomic background probes); higher = stronger binding; sequences stand for … in GC…GCGATTGACAGCGTAGAATGAAGG
Assay [1] concerns FXR:RXRa (NR concentration 270 nM, RXRa partner concentration 90 nM). Summed up: (§1)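 Regression normalization was applied to scanned fluorescence from custom Agilent 4×180K protein-binding microarrays. Before scanning, arrays were incubated 1 h with ligand-free nuclear receptor dimers, and binding was detected with antibodies against each partner (one per run). Binding z-scores use the random background probes as reference.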

Assay [2] has as its system LXRa:RXRa (NR concentration 270 nM, RXRa partner concentration 90 nM). Summed up: as §1
For assay [3], the system named is LXRa homodimer (NR concentration 270 nM). Summed up: as §1
The subject of assay [4] is LXRb:RXRa (NR concentration 270 nM, RXRa partner concentration 90 nM). Summed up: as §1
Assay [5] concerns LXRb homodimer (NR concentration 270 nM). Summed up: as §1
Assay [6] concerns PPARa:RXRa (NR concentration 270 nM, RXRa partner concentration 90 nM). The method, boiled down: as §1
For assay [7], the system named is PPARg:RXRa (NR concentration 180 nM, RXRa partner concentration 90 nM). Summed up: as §1
Assay [8] has as its system PPARg:RXRa 270nM:90nM, anti-RXR (NR concentration 270 nM, RXRa partner concentration 90 nM). Summed up:
as §1

Assay [9] has as its system PPARg:RXRa 30nM:10nM, anti-RXR (NR concentration 30 nM, RXRa partner concentration 10 nM). Summed up:
as §1

Assay [10] relates to PPARg:RXRa 90nM:30nM, anti-RXR (NR concentration 90 nM, RXRa partner concentration 30 nM). Summed up: as §1

On to GCTAGTTGGTGAGTAAAAGGTCACACACCGGTCG, for which the PBM binding z-score in assay [1] was 3.1; in assay [2], 3.92; in [3], 3.81; in [4], 3.79; in assay [5], -0.0196; in [6], 4.55. For the same sequence, the PBM binding z-score was 3.87 in [7], 5.23 in assay [8], 3.09 in assay [9] and 4.99 in assay [10].

On to CCTTACGGGGCACTCCAGGTTATAGCATCGGAGT, for which the PBM binding z-score in assay [1] is 0.717; in [2], 5.05; in assay [3] it was 0.548; in assay [4] it was 1.13; in assay [5] it was -0.636; in assay [6], 0.679. In addition, the PBM binding z-score was 0.305 in [7], 0.0783 in assay [8], -0.441 in assay [9] and -0.274 in [10].

As for AATATAGGGTCATCGTAGGCCAGAGTACGCACAG, the PBM binding z-score in [1] is 7.57; in [2], 6.66; in assay [3], 2.71; in [4] it was 5; in assay [5] it was 1.56; in assay [6], 6.26. Besides, the PBM binding z-score in assay [7] was 7.29; in assay [8], 6.57; in assay [9], 3.61; in assay [10], 5.37.

In the case of ACAGACAGGTCAGTGAAGGTAACTCAGCTGGACG, the PBM binding z-score in assay [1] is 2.55; in assay [2], 1.83; in assay [3], -0.374; in [4] it was 1.07; in [5], -0.266; in [6], 2.47. Also, the PBM binding z-score in assay [7] was 1.18; in assay [8], 1.05; in assay [9], -0.166; in assay [10], 0.444.

CCAGACAGGTGAAAAGGTAACTCAGCCTCGATTA: the PBM binding z-score in assay [1] is 0.33; in [2], 0.666; in [3], -0.0851; in assay [4], 0.744; in assay [5] it was -0.438; in [6], 2.09. Besides, the PBM binding z-score came to 1.27 in assay [7], 2.24 in [8], 0.682 in assay [9] and 1.77 in assay [10].

On to GCTGCTAGGTCAACTGATGGTCAGCTGAAGCTCG, for which the PBM binding z-score in [1] is 4.05; in assay [2], 3.09; in assay [3] it was 0.169; in [4], 1.83; in [5], -0.22; in assay [6], 3.62. Also, the PBM binding z-score in [7] came to 2.6; in assay [8], 2.86; in assay [9], 0.554; in assay [10], 2.21.

Consider CCGACTGGGGGAGAAAGGTTACCATACCATCCGG, for which the PBM binding z-score in assay [1] worked out at 1.31; in [2], 1.61; in [3], 0.182; in assay [4], 2.9; in [5], 4.09; in assay [6], 3.66. In addition, the PBM binding z-score in [7] is 3.97; in [8], 6.01; in assay [9], 4.46; in assay [10], 6.42.

Consider CCTCGGAGGGCAACAGGAGGTCAGAGCTGCCAGA, for which the PBM binding z-score in assay [1] is 2.19; in assay [2], 3.83; in assay [3] it was 1.29; in assay [4], 2.23; in [5], -0.758; in assay [6] it was 3.02. The PBM binding z-score in [7] was 0.969; in [8], 1.32; in assay [9], -0.587; in [10], 0.405.

In the case of TAGCCTAGGTCATTGGGCCAGTATCGTACGCATC, the PBM binding z-score amounted to 4.61 in assay [1]; 3.37 in [2]; 0.842 in [3]; 2.55 in assay [4]; 0.185 in assay [5]; 3.85 in assay [6]. The PBM binding z-score in [7] came out at 3.26; in assay [8] it was 3.52; in [9] it was 0.601; in assay [10] it was 2.34.

CTCGAAAGGTCGGTTGAGGTGAGAATACGGATAA: the PBM binding z-score was 3.46 in assay [1]; 1.74 in assay [2]; -0.255 in assay [3]; 1.42 in assay [4]; 0.119 in assay [5]; 2.77 in assay [6]. In addition, the PBM binding z-score in assay [7] worked out at 0.632; in [8], 1.34; in [9], 0.543; in assay [10], 0.887.

CCAGACAGGTGAAAGGTAACTAAGTCTGGTACGC: the PBM binding z-score in assay [1] is 0.301; in [2] it was 0.559; in [3], -0.431; in [4], 0.84; in assay [5], -0.415; in assay [6], 3.31. In addition, the PBM binding z-score in [7] was determined as 5.33; in assay [8], 6.03; in [9], 4.37; in [10] it was 6.14.
